# Compounds with a hit are over-represented: about 19% of the library has one in this group of screens.
# KB-V1 cytotox: kills drug-selected multidrug resistant KB-V1 cells; Potency, µM (doses to about 46.1 µM), most hits filed as cytotoxic; 400,000 tested, 3.4% active; KB-V1 MDR cells viability, CellTiter-Glo, 72 h; AID 1347076; further: nearly all actives have a fitted effect of over 60% in size
#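 KB-V1, DMEM (no phenol red) + 10% FBS; cpd pin-transferred, titration series; 72 h, 37 degrees C; CellTiter-Glo, luminescence. Data normalized, curve-fit.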
# KB-3-1 tox: KB-3-1 parental cell cytotoxicity; KB-3-1 viability, CellTiter-Glo ATP luminescence, 72 h; AID 1347075; 400,000 tested, 1.4% active; Potency, µM (doses to about 46.1 µM), usual class: cytotoxic; further: nearly all actives have a fitted effect of over 60% in size
#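 Cytotoxicity measured as CellTiter-Glo luminescence after 72 h at 37 C. Compound titrations were pinned onto drug-naive KB-3-1 parental adenocarcinoma cells grown in DMEM with 10% FBS, and normalized data fitted to concentration-response curves.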
# HT1080 IDH1KD tx: HT-1080 IDH1 knockdown cell toxicity (counter line); HT-1080 IDH1 knockdown viability, ATP luminescence, 48 h; Potency, µM (series often up to 46.1 µM), inactives show at the top dose activity, negative = toxicity, actives largely listed as cytotoxic; 360,000 tested, 2% active; AID 686971;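 further: 0% = DMSO wells and -100% = cell-free medium wells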
#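 In this qHTS, HT-1080 cells depleted of IDH1 are exposed for 48 h at 37 °C to compound titrations. Toxicity is scored from CellTiter-Glo luminescence, with DMSO as full viability and medium alone as none.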
# TDP1 cell CPT: DT40-hTDP1 cell growth loss with CPT. AID 686979. chicken DT40 Tdp1-/-;hTDP1 cells + 20 nM CPT, ATP luminescence, 48 h. Potency, µM (series often up to 46.2 µM), for the others: at the highest dose activity change, negative = growth inhibition, hits mostly inhibitors. 420,000 tested, 12% active; further: nearly all actives have a fitted effect of over 55% in size
#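 Chicken DT40 Tdp1-/- cells complemented with human TDP1, 400 cells/well, exposed to compounds plus 20 nM camptothecin for at least 48 h at 37 C; viability read as ATP content by CellTiter-Glo luminescence.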
# TDP1 cell noCPT: qHTS for Inhibitors of human tyrosyl-DNA phosphodiesterase 1 (TDP1): qHTS in cells in absence of CPT; DT40 Tdp1-/- hTDP1 cells, no CPT, ATP luminescence, 48 h; Potency, µM (titrated, usually from 46.2 µM), inactives show at the top dose activity change, negative = growth inhibition, most hits filed as inhibitors; 420,000 tested, 15% active; further: nearly all actives have a fitted effect of over 55% in size
#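 Luminescent ATP content (CellTiter-Glo) served as the growth readout. Knockout chicken DT40 cells expressing human TDP1 were exposed to compounds without camptothecin for a minimum 48 hr at 37 °C.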
# HT1080-NT tox: kills 2HG-producing HT-1080-NT fibrosarcoma cells; HT-1080-NT fibrosarcoma viability, CellTiter-Glo ATP luminescence, 48 h; Potency, µM (highest dose often 46.1 µM), inactives show at the top dose activity, negative = less viability, most hits filed as cytotoxic; 360,000 tested, 1.6% active;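 further: NT is the 2HG producing partner of a matched IDH1 knockdown line; 0% = DMSO-treated cells and -100% = media-only wells without cells; nearly all actives have a fitted effect of over 55% in size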
#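 Viability by CellTiter-Glo luminescence after 48 h compound exposure at 37C of HT-1080-NT cells (750/well, RPMI, 5% FBS). % activity scaled between DMSO wells and medium-only wells, then curve-fitted and categorized by curve class.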
# * hit, by the source's call; i = inactive; u = inconclusive; x = not tested or not shown. The call rests on the fitted dose curve; in most records, active means well fitted curve in the direction sought with a large enough effect; inconclusive means small, poorly fitted or top-dose-only effect, or another doubt; inactive means no such curve, though single readings can be large; an effect the other way counts as inactive or inconclusive. Unless noted, on the % scale 0 is the no-effect control and ±100 the full control effect; potency means the concentration at half of the fitted maximal effect.
SMILES,KB-V1 cytotox,KB-3-1 tox,HT1080 IDH1KD tx,TDP1 cell CPT,TDP1 cell noCPT,HT1080-NT tox
Cc1cc(C=O)cc(C)c1[N+](=O)[O-],i,i,x,u,u,x
Cc1ccc(OCCn2cc(C(=S)N3CCCC3)c3ccccc32)cc1C,5.17µM*,5.8µM*,7.31µM*,8.2µM*,4.11µM*,u
O=C(Cn1cc(C(F)(F)F)ccc1=O)N1CCN(S(=O)(=O)c2ccccc2)CC1,i,i,-0.2%,-12.7%,-12.2%,2.9%
Cc1ccc(-c2cc(=O)c3cc(F)ccc3[nH]2)cc1,u,u,-15.9%,23.1µM*,u,-25.0%
Fc1ccc(-c2cc(C(F)(F)F)nc(NCc3cccs3)n2)cc1,i,i,-0.2%,-17.5%,u,-2.3%
CN1CCN(C2=Cc3cc(Cl)ccc3Sc3cc(F)ccc32)CC1,18.4µM*,u,u,u,29.1µM*,u
CCc1cnc2c(c1SCC(=O)c1ccc(OC)cc1)c(=O)n(C)c(=O)n2C,i,i,x,11.6µM*,11.6µM*,x
COc1ccc(C(=O)O)cc1S(=O)(=O)N1CCCc2ccccc21,i,i,10.4%,8.1%,-2.7%,-0.2%
CCC(=O)c1ccc2c(c1)N(CCCN(C)C)c1ccccc1S2,i,i,23.1µM*,u,20.6µM*,23.1µM*
COc1ccc(/C=C2\N=C(SC)N(C)C2=O)cc1,u,i,8.8%,-3.5%,-3.5%,6.9%
COc1ccc(-c2cc(NC=O)c3ncc(-c4ccc(OC)c(OC)c4)n3c2)cc1OC,u,u,u,5.17µM*,4.11µM*,u
CC(C)C[C@H]1CN=C(Nc2ccccc2)N1CCCC1CCCC1,u,u,-27.0%,14.6µM*,5.17µM*,u
COc1ccc(Cn2nnc(C(=O)Nc3cc(OC)ccc3OC)c2N)cc1,i,u,x,18.4µM*,u,x
Clc1nc(CN2CCOCC2)nc2sc3c(c12)CCC3,i,i,-1.7%,9.6%,1.3%,13.7%
CCOc1ccc2nc3cc(N)ccc3c(N)c2c1,x,x,x,u,18.4µM*,x
Clc1ccc(OCc2nc(-c3ccccn3)n[nH]2)cc1,4.61µM*,u,10µM*,u,u,u
Cc1cc(C(=O)N2CCc3c([nH]c4ccccc34)C2c2cccc(Cl)c2)nn1C (stereo not given),i,i,-19.9%,u,u,-11.1%
CCOCCCn1c(=S)[nH]c2cc(C(=O)N3CCN(C4CCCCC4)CC3)ccc2c1=O,i,i,-1.3%,23.1µM*,u,2.1%
Cc1ccc(Cc2c(C)nc3nc(SCC(=O)NCCC(C)C)nn3c2C)cc1,i,i,x,u,23.1µM*,x
Cn1c(SCc2ccccc2)nnc1-c1c[nH]c2ccccc12,i,i,-1.7%,u,u,10.0%
O=C(NCCCO)c1c(O)c2cccc3c2n(c1=O)CCC3,11.6µM*,5.8µM*,-14.8%,u,-21.1%,-8.1%
Cc1ccc(S(=O)(=O)N2CCN(S(=O)(=O)c3ccccc3)C2c2ccc(N(C)C)cc2)cc1 (stereo not given),i,i,3.4%,16.4µM*,u,-10.0%
CCc1nn(C(CC)C(=O)NCCCN2CC(C)CC(C)C2)c(=O)c2cc3oc(C)cc3n12 (stereo not given),i,i,u,16.4µM*,u,-21.1%
Cc1ccc(-c2noc(C3CCCN(C(=O)c4ccccc4Br)C3)n2)cc1 (stereo not given),18.4µM*,u,u,u,20.6µM*,-28.2%
CCOc1ccccc1NC(=O)c1ccc2c(O)c(S(=O)(=O)c3ccccc3)c(=O)[nH]c2c1,i,i,11.3%,1.2%,-1.4%,13.4%
SMILES,KB-V1 cytotox,KB-3-1 tox,HT1080 IDH1KD tx,TDP1 cell CPT,TDP1 cell noCPT,HT1080-NT tox
COc1ccccc1CNC(=O)COC(=O)c1ccc2c(=O)n3c(nc2c1)CCCCC3,i,i,-1.9%,1.2%,6.5%,-2.0%
C/C(O)=C(\N=Nc1cc(C)ccc1O)C(N)=O,i,i,-4.3%,u,20.6µM*,-6.9%
COc1ccc(C(=O)CC(=O)c2ccc(F)cc2)cc1,i,i,-1.0%,-21.6%,u,5.3%
Cc1c(NC(=O)COC(=O)C(c2ccc(Cl)cc2)C(C)C)c(=O)n(-c2ccccc2)n1C (stereo not given),8.2µM*,u,2.0%,u,u,1.8%
COc1ccc(-c2cc(C(=O)NNC(=O)c3csc(N4CCOCC4)n3)c3ccccc3n2)cc1OC,i,i,-14.1%,20.6µM*,16.4µM*,-13.2%
Cc1ccc(NC(=O)c2c([N+](=O)[O-])c(C(C)(C)C)nn2C)c(C)c1,i,i,9.9%,0.0%,1.2%,19.5%
COc1cc(CNc2ncnc3c2ncn3[C@H]2CN(Cc3cccc(C(F)(F)F)c3)C[C@@H](COC(C)=O)O2)cc(OC)c1OC,i,i,-27.9%,u,u,-16.0%
O=C(Cn1ncc(Cl)c(Cl)c1=O)NC1CCS(=O)(=O)C1 (stereo not given),i,i,1.8%,23.1µM*,20.6µM*,-5.2%
COc1ccc(CNc2ncc(-c3ccccc3)n2C)c(OC)c1OC,i,i,-4.6%,u,14.6µM*,-0.1%
CCOC(=O)COc1c(OC)cc(Cl)cc1C1Nc2ccccc2C(=O)N1c1cccc(C)c1 (stereo not given),i,i,-21.9%,u,25.9µM*,1.0%
Cc1ccc(N(C(=O)c2csnn2)C(C(=O)NC2CCCCC2)c2ccncc2)c(C)c1 (stereo not given),u,i,5.8%,-3.5%,-27.1%,-1.1%
COc1cc(C(CCN2CCCCC2)c2c(OC)cc(OC)c3c(-c4ccccc4)cc(=O)oc23)cc(OC)c1OC (stereo not given),u,u,-21.3%,18.4µM*,u,-14.3%
CC1(C(=O)NC2CCCCCCC2)CCC(=O)N1Cc1cccnc1 (stereo not given),i,i,2.4%,-6.6%,-26.0%,-0.1%

# Screening results deposited in PubChem by National Center for Advancing Translational Sciences (NCATS).
